Source: PubChem BioAssay (Tox21)
Unmarked numbers belong to inactive results. Results filed as inconclusive are left out. Activity calls are given as the source filed them. The call rests on the fitted dose curve.

molecular target: 5-hydroxytryptamine receptor 2A (Homo sapiens) (UniProt P28223); experiment: 5-hydroxytryptamine receptor 2A (HTR2A) small molecule agonists, cell-based qHTS assay (AID 1963587); conditions: HTR2A-CHO cells, calcium flux fluorescence, agonist mode; series mostly up to 76.8 µM; activation: at the top concentration; further: nearly all actives have a fitted effect of over 30% in size
Summary of the method: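 CHO cells stably expressing human HTR2A, plated 18 h, loaded with calcium dye 1 h at 37 C. Agonist mode: compounds added and intracellular calcium fluorescence recorded kinetically for 2 min at 1 sec intervals.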
On the % scale 0 is the no-effect control and ±100 the full control effect.

Sequence of 5-hydroxytryptamine receptor 2A (Homo sapiens) (P28223 whole entry, looked up): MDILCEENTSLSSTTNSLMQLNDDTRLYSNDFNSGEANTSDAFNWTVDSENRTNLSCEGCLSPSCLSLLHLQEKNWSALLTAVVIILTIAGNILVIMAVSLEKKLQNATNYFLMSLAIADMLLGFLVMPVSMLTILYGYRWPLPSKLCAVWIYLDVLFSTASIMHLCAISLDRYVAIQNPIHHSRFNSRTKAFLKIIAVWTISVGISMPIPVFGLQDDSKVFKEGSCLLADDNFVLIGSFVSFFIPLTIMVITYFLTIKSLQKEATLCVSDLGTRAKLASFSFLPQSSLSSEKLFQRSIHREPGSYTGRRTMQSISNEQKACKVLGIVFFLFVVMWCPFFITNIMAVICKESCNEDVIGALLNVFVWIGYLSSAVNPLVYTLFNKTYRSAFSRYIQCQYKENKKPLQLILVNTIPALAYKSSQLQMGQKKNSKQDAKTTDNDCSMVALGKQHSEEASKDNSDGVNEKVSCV

SMILES | activation
CCCOC(=O)CC | -0.281%
C=CC(=O)N1CCOCC1 | 0.347%
C=CCOCC(O)CS(=O)(=O)O (stereo not given) | -0.0351%
CCCCNCC | 13.8%
CCCC1CCC(=O)CC1 | -2.45%
CCC(C)COC(C)=O (stereo not given) | -1.63%
CCCNC(C)(C)COC(=O)c1ccccc1 | 15% [at 35.6 µM]
Cc1ccc(C#N)cc1 | 1.7%
Cc1nnc(SCC2=C(C(=O)O)N3C(=O)[C@@H](NC(=O)Cn4cnnn4)[C@H]3SC2)s1 | -1.02% [at 35.6 µM]
CCN(CC)CCNC(C(=O)OCCC(C)C)c1ccccc1 (stereo not given) | -10.2% [at 35.6 µM]
CCOC(=O)CC(C)C | -0.114%
CCCCCCCCCCCCC1CO1 (stereo not given) | -2.43%
O=C(O)/C=C(\CC(=O)O)C(=O)O | -1.53% [at 35.6 µM]
CCCCCCCCS(=O)(=O)O | -0.371%
CC(C)CCCCCOC(=O)CCCCC(=O)OCCCCCC(C)C | 0.018%
CCOc1ccc(NC(N)=O)cc1 | -0.369%
CC1(C)CC(O)CC(C)(C)N1[O] | 0.074%
CC(C)COC(=O)CCCCC(=O)OCC(C)C | 2.5%
O=C1NCC2(CCN(CCc3ccccc3)CC2)O1 | -0.378% [at 35.6 µM]
C=C(C)C(=O)OCC | 1.91%

SMILES | activation
CC(CO)(CO)[N+](=O)[O-] | -1.18%
C=CCCCCCCCCCCCCCC | 4.53% [at 15.9 µM]
OC(C#CCN1CCCC1)(c1ccccc1)c1ccccc1 | -0.999% [at 35.6 µM]
C=C(C)[C@@H]1CC=C(C)C(=O)C1 | -0.559%
CCC(C)N (stereo not given) | 2.49%
COC(C)=O | 7.18%
CCCCN1C[C@H](O)[C@@H](O)[C@H](O)[C@H]1CO | -10% [at 35.6 µM]
CC(=O)OCC(=O)NCCCOc1cccc(CN2CCCCC2)c1 | -9.72% [at 35.6 µM]
OC1CCCCC1c1ccccc1 (stereo not given) | 6.66%
CCCCCCCCCCC=O | -0.32%
CC(C)(C)CC(C)(C)N | -2.39%
C=CCCCCCCCCOC(C)=O | 2.29%
C[C@H](NC(CCc1ccccc1)C(=O)O)C(=O)N1CCC[C@H]1C(=O)O (stereo not given in full) | -4.13% [at 35.6 µM]
CC(N=C(NC#N)Nc1ccncc1)C(C)(C)C (stereo not given) | -0.51% [at 35.6 µM]
OCCC1CCCCN1 (stereo not given) | -0.228%
C[C@]12CCC(=O)C=C1CC[C@H]1[C@@H]3CC[C@](O)(C(=O)CO)[C@@]3(C)C[C@H](O)[C@@]12F | -3.7% [at 35.6 µM]
CCC(C)(CCC(C)C)C(=O)O (stereo not given) | -5.84%
COP(=O)(O)OP(=O)(O)OC | 8.19%
CCCC(=O)OC/C=C(\C)CCC=C(C)C | -1.98%
NNC(=O)CP(=O)(c1ccccc1)c1ccccc1 | 1.25% [at 35.6 µM]

molecular target: Muscarinic acetylcholine receptor M1 (Homo sapiens) (UniProt P11229); experiment: Cholinergic receptor muscarinic 1 (CHRM1) small molecule antagonists, cell-based qHTS assay (AID 1963588); conditions: CHRM1-CHO antagonist mode, calcium flux fluorescence; series mostly up to 61.5 µM; activity, negative = inhibition: at the top concentration; further: nearly all actives have a fitted effect of over 40% in size; further: potency means the concentration at half of the fitted maximal effect
Summary of the method: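 Compounds were tested at 15 concentrations in three independent runs. Dye-loaded CHRM1-CHO cells were exposed 5 min at room temperature before stimulation by acetylcholine added at 50nM. Intracellular calcium was read kinetically on FDSS for 3 min.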

Sequence of Muscarinic acetylcholine receptor M1 (Homo sapiens) (P11229 whole entry, looked up): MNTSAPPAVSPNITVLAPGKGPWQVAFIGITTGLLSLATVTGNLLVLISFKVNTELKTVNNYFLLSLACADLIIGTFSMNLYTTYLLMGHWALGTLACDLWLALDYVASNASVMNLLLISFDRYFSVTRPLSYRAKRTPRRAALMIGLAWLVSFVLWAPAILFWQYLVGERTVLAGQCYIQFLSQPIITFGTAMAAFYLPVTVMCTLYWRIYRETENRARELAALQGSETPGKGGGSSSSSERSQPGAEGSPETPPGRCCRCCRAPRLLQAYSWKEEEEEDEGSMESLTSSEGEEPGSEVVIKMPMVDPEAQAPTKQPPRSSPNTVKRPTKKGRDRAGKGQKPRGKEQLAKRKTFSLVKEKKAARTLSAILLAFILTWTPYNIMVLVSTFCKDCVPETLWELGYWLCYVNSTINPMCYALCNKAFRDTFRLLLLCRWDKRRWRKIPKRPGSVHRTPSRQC

SMILES | activity, negative = inhibition | Potency
CCCOC(=O)CC | 4.64% | 
C=CC(=O)N1CCOCC1 | 14.4% | 
C=CCOCC(O)CS(=O)(=O)O (stereo not given) | -1.14% | 
CCCCNCC | -4.22% | 
CCCC1CCC(=O)CC1 | 9.4% | 
CCC(C)COC(C)=O (stereo not given) | -2.77% | 
CCCNC(C)(C)COC(=O)c1ccccc1 | 2.93% [at 28.3 µM] | 
Cc1ccc(C#N)cc1 | 18.2% | 
Cc1nnc(SCC2=C(C(=O)O)N3C(=O)[C@@H](NC(=O)Cn4cnnn4)[C@H]3SC2)s1 | -1.27% [at 28.3 µM] | 
CCN(CC)CCNC(C(=O)OCCC(C)C)c1ccccc1 (stereo not given) |  | 516 nM (active)
CCOC(=O)CC(C)C | 3.6% | 
CCCCCCCCCCCCC1CO1 (stereo not given) | -23% | 
O=C(O)/C=C(\CC(=O)O)C(=O)O | 1.85% [at 28.3 µM] | 
CCCCCCCCS(=O)(=O)O | -0.357% | 
CC(C)CCCCCOC(=O)CCCCC(=O)OCCCCCC(C)C | 2.09% | 
CCOc1ccc(NC(N)=O)cc1 | 2.05% | 
CC1(C)CC(O)CC(C)(C)N1[O] | 5.15% | 
CC(C)COC(=O)CCCCC(=O)OCC(C)C | 10.8% | 
O=C1NCC2(CCN(CCc3ccccc3)CC2)O1 | -22.7% [at 28.3 µM] | 
C=C(C)C(=O)OCC | 2.59% | 

SMILES | activity, negative = inhibition | Potency
CC(CO)(CO)[N+](=O)[O-] | 19.2% | 
C=CCCCCCCCCCCCCCC | -25.1% [at 12.6 µM] | 
OC(C#CCN1CCCC1)(c1ccccc1)c1ccccc1 |  | 6.5 nM (active)
C=C(C)[C@@H]1CC=C(C)C(=O)C1 | 20.9% | 
CCC(C)N (stereo not given) | 4.69% | 
COC(C)=O | -0.523% | 
CCCCN1C[C@H](O)[C@@H](O)[C@H](O)[C@H]1CO | 27.1% [at 28.3 µM] | 
CC(=O)OCC(=O)NCCCOc1cccc(CN2CCCCC2)c1 | -16.3% [at 28.3 µM] | 
OC1CCCCC1c1ccccc1 (stereo not given) | 11.4% | 
CCCCCCCCCCC=O | -11.4% | 
CC(C)(C)CC(C)(C)N | -15.4% | 
C=CCCCCCCCCOC(C)=O | 2.89% | 
C[C@H](NC(CCc1ccccc1)C(=O)O)C(=O)N1CCC[C@H]1C(=O)O (stereo not given in full) | -1.89% [at 28.3 µM] | 
CC(N=C(NC#N)Nc1ccncc1)C(C)(C)C (stereo not given) | 8.27% [at 28.3 µM] | 
OCCC1CCCCN1 (stereo not given) | 14.4% | 
C[C@]12CCC(=O)C=C1CC[C@H]1[C@@H]3CC[C@](O)(C(=O)CO)[C@@]3(C)C[C@H](O)[C@@]12F | 4.82% [at 28.3 µM] | 
CCC(C)(CCC(C)C)C(=O)O (stereo not given) | 0.75% | 
COP(=O)(O)OP(=O)(O)OC | 2.1% | 
CCCC(=O)OC/C=C(\C)CCC=C(C)C | -18.9% | 
NNC(=O)CP(=O)(c1ccccc1)c1ccccc1 | 3.61% [at 28.3 µM] | 

molecular target: Muscarinic acetylcholine receptor M1 (Homo sapiens) (UniProt P11229); experiment: Cholinergic receptor muscarinic 1 (CHRM1) small molecule agonists, cell-based qHTS assay (AID 1963589); conditions: CHRM1-CHO cells, agonist mode, calcium flux fluorescence; series mostly up to 76.8 µM; activation: at the top concentration; further: nearly all actives have a fitted effect of over 35% in size
Summary of the method: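 Agonist-mode calcium-flux screen: compounds at 15 concentrations, three independent runs, were pin-transferred onto dye-loaded human CHRM1-CHO cells. Fluorescence was then recorded kinetically every second over minutes.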

SMILES | activation
CCCOC(=O)CC | 0.101%
C=CC(=O)N1CCOCC1 | 0.457%
C=CCOCC(O)CS(=O)(=O)O (stereo not given) | -0.279%
CCCCNCC | -0.857%
CCCC1CCC(=O)CC1 | 0.185%
CCC(C)COC(C)=O (stereo not given) | -0.0227%
CCCNC(C)(C)COC(=O)c1ccccc1 | -0.152% [at 35.3 µM]
Cc1ccc(C#N)cc1 | -0.477%
Cc1nnc(SCC2=C(C(=O)O)N3C(=O)[C@@H](NC(=O)Cn4cnnn4)[C@H]3SC2)s1 | -0.728% [at 35.3 µM]
CCN(CC)CCNC(C(=O)OCCC(C)C)c1ccccc1 (stereo not given) | -0.304% [at 35.3 µM]
CCOC(=O)CC(C)C | 0.325%
CCCCCCCCCCCCC1CO1 (stereo not given) | 0.627%
O=C(O)/C=C(\CC(=O)O)C(=O)O | 0.0352% [at 35.3 µM]
CCCCCCCCS(=O)(=O)O | 0.0515%
CC(C)CCCCCOC(=O)CCCCC(=O)OCCCCCC(C)C | 0.903%
CCOc1ccc(NC(N)=O)cc1 | -0.123%
CC1(C)CC(O)CC(C)(C)N1[O] | 0.215%
CC(C)COC(=O)CCCCC(=O)OCC(C)C | 0.689%
O=C1NCC2(CCN(CCc3ccccc3)CC2)O1 | 1.76% [at 35.3 µM]
C=C(C)C(=O)OCC | -0.0282%

SMILES | activation
CC(CO)(CO)[N+](=O)[O-] | 0.0322%
C=CCCCCCCCCCCCCCC | -0.058% [at 15.8 µM]
OC(C#CCN1CCCC1)(c1ccccc1)c1ccccc1 | -0.45% [at 35.3 µM]
C=C(C)[C@@H]1CC=C(C)C(=O)C1 | 0.694%
CCC(C)N (stereo not given) | 0.139%
COC(C)=O | -0.68%
CCCCN1C[C@H](O)[C@@H](O)[C@H](O)[C@H]1CO | -0.0924% [at 35.3 µM]
CC(=O)OCC(=O)NCCCOc1cccc(CN2CCCCC2)c1 | -0.046% [at 35.3 µM]
OC1CCCCC1c1ccccc1 (stereo not given) | 0.0994%
CCCCCCCCCCC=O | 0.0308%
CC(C)(C)CC(C)(C)N | -0.387%
C=CCCCCCCCCOC(C)=O | -0.105%
C[C@H](NC(CCc1ccccc1)C(=O)O)C(=O)N1CCC[C@H]1C(=O)O (stereo not given in full) | 0.0274% [at 35.3 µM]
CC(N=C(NC#N)Nc1ccncc1)C(C)(C)C (stereo not given) | -0.151% [at 35.3 µM]
OCCC1CCCCN1 (stereo not given) | -0.596%
C[C@]12CCC(=O)C=C1CC[C@H]1[C@@H]3CC[C@](O)(C(=O)CO)[C@@]3(C)C[C@H](O)[C@@]12F | -0.325% [at 35.3 µM]
CCC(C)(CCC(C)C)C(=O)O (stereo not given) | -1.47%
COP(=O)(O)OP(=O)(O)OC | 0.523%
CCCC(=O)OC/C=C(\C)CCC=C(C)C | -0.358%
NNC(=O)CP(=O)(c1ccccc1)c1ccccc1 | -0.115% [at 35.3 µM]
